Among the data in PubChem BioAssay (Tox21) are Potency and outcome values, retold here.

Inconclusive results are not listed. A number with no mark means an inactive call. Active and inactive are the calls of the source. Unless noted, the call rests on the fitted dose curve; in most records, active means well fitted curve in the direction sought with a large enough effect in the repeat runs; inconclusive means weak or mixed curves; inactive means no such curve, though single readings can be large; an effect the other way counts as inactive or inconclusive.

Assay [1] is described as follows: qHTS assay to identify aromatase inhibitors - cell viability counter screen (AID 743084).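 Further: cells stimulated with testosterone during compound exposure; nearly all actives have a fitted effect of over 55% in size.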
For assay [2], the target named is Aryl hydrocarbon receptor (Homo sapiens) (UniProt P35869). The experiment in a line: qHTS assay to identify small molecule that activate the aryl hydrocarbon receptor (AhR) signaling pathway (AID 743085).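 Further: HG2L7.5c1 human HepG2 liver cells with stably integrated DRE-driven firefly reporter; series mostly up to about 70 µM; nearly all actives have a fitted effect of over 15% in size.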 The method, boiled down:
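Stably transfected human liver carcinoma cells (HG2L7.5c1; 20 DRE-firefly luciferase) were incubated 5 h, dosed, and kept 24 h at 37C. Agonism was scored from increased luciferase luminescence.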

For assay [3], the target named is Peroxisome proliferator-activated receptor gamma (Homo sapiens) (UniProt P37231). The experiment in a line: qHTS assay to identify small molecule agonists of the peroxisome proliferator-activated receptor gamma (PPARg) signaling pathway (AID 743094; active means well fitted activation curve with a large enough effect in the signal ratio in the repeat runs, not every such curve was filed as active; the % refers to the signal ratio). The method, boiled down:
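Following 5 h plating at 37C, PPARg-bla HEK293H cells receive compound or DMSO for 17 h; fluorescence intensity is recorded after LiveBLAzer B/G loading for 1 h at room temperature.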

Assay [4] shares this target. The experiment in a line: qHTS assay to identify small molecule antagonists of the peroxisome proliferator-activated receptor gamma (PPARg) signaling pathway (AID 743191; calls by dose curve; further: series mostly up to about 63 µM; nearly all actives have a fitted effect of over 30% in size). The method, boiled down: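 GeneBLAzer PPARg UAS-bla HEK293H cells, 5 h post-plating, exposed to compounds 17 h at 37C. LiveBLAzer B/G FRET substrate added for 1 h at room temperature; beta-lactamase reporter read by fluorescence intensity.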

Assay [5] is described as follows: qHTS assay to identify small molecule antagonists of the peroxisome proliferator-activated receptor gamma (PPARg) signaling pathway - cell viability counter screen (AID 743194). Further: nearly all actives have a fitted effect of over 55% in size. The method, boiled down:
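Cytotoxicity counter screen in PPARg-bla HEK293H cells, same wells as reporter assay. Compounds plus 50 nM rosiglitazone (final) for 17 h at 37 C, then viability read by CellTiter-Glo luminescence.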

A short description of assay [6]: qHTS assay for small molecule agonists of the antioxidant response element (ARE) signaling pathway (AID 743202; active means well fitted activation curve with a large enough effect in the signal ratio in the repeat runs, not every such curve was filed as active; the % refers to the signal ratio; further: potency means the concentration at half of the fitted maximal effect). The method, boiled down:
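Agonist mode reporter screen: HepG2 cells with ARE-controlled beta-lactamase are incubated with test compounds for 16 h at 37 C, and beta-lactamase activity is measured as fluorescence of cleaved B/G FRET substrate.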

Assay [7] in a line: qHTS assay for small molecule agonists of the antioxidant response element (ARE) signaling pathway - cell viability counter screen (AID 743203; calls by dose curve; further: nearly all actives have a fitted effect of over 55% in size). The method, boiled down: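 Compounds in DMSO were pinned onto ARE-bla HepG2 cells plated 5 hrs earlier at 2,000 cells/well. Sixteen hours later at 37C/5% CO2, CellTiter-Glo was added and luminescence measured after 30 min at room temperature.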

A short description of assay [8]: qHTS assay for small molecule activators of the heat shock response signaling pathway - cell viability counter screen (AID 743209). Further: nearly all actives have a fitted effect of over 50% in size. An outline of the steps:
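Counter screen for cytotoxicity in HeLa HSE-bla reporter cells. Treatment was 5 h at 37 C; viability was detected by luminescent ATP assay (CellTiter-Glo) in the same wells as the beta-lactamase read.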

Assay [9] is described as follows: qHTS assay for small molecule activators of the heat shock response signaling pathway (AID 743210; active means well fitted activation curve with a large enough effect in the signal ratio in the repeat runs, with a control signal flat, not every such curve was filed as active; the % refers to the signal ratio;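 further: HeLa cells with beta-lactamase reporter driven by heat shock elements; series mostly up to about 63 µM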). An outline of the steps: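 Quantitative high-throughput format using an engineered HeLa line in which heat shock response elements drive beta-lactamase; after 5 h with compound, cells received a B/G FRET substrate and fluorescence was read.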
Assay [10] in a line: qHTS assay to identify small molecule agonists of the peroxisome proliferator-activated receptor delta (PPARd) signaling pathway - cell viability counter screen (AID 743211). Further: nearly all actives have a fitted effect of over 55% in size. The method, boiled down:
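In the same wells used for beta-lactamase reporter measurement, cytotoxicity is scored by CellTiter-Glo. HEK293H PPARd-bla cells receive compound for 17 h at 37C following a 5 h settling period.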

Assay [11] in a line: qHTS assay to identify small molecule antagonists of the peroxisome proliferator-activated receptor delta (PPARd) signaling pathway - cell viability counter screen (AID 743213). Further: nearly all actives have a fitted effect of over 50% in size. The method, boiled down:
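HEK293H PPARd UAS-bla cells, 5 h pre-incubation, compound + L165041 300 nM final, 17 h 37 C; B/G FRET substrate 2 h RT; then CellTiter-Glo 30 min RT, luminescence.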

In assay [12] the target is Peroxisome proliferator-activated receptor delta (Homo sapiens) (UniProt Q03181). The experiment in a line: qHTS assay to identify small molecule antagonists of the peroxisome proliferator-activated receptor delta (PPARd) signaling pathway (AID 743215; active means well fitted inhibition curve with a large enough effect in the signal ratio in the repeat runs, not every such curve was filed as active; the % refers to the signal ratio;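 further: cells stimulated with agonist L165041 at 300 nM final during compound exposure; series mostly up to about 62 µM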). An outline of the steps:
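With L165041 present at 300 nM final, compounds were incubated 17 h at 37 C on PPARd UAS-bla HEK293H cells. A FRET-based beta-lactamase substrate was then applied for 2 h at room temperature and fluorescence intensity recorded.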

Assay [13] can be described thus: qHTS assay to identify small molecule antagonists of the farnesoid-X-receptor (FXR) signaling pathway - cell viability counter screen (AID 743221; active means well fitted cell-killing curve with a large enough effect in the repeat runs, not every such curve was filed as active; further: nearly all actives have a fitted effect of over 50% in size). An outline of the steps: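 Here viability was scored by luminescence after CellTiter-Glo addition to wells already read for beta-lactamase. Prior treatment: compound plus CDCA (50 uM final), 16 h, 37 C, HEK 293T FXR-bla cells.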

Assay [14] in a line: qHTS assay to identify small molecule agonists of the farnesoid-X-receptor (FXR) signaling pathway - cell viability counter screen (AID 743218). Further: nearly all actives have a fitted effect of over 45% in size. The method, boiled down:
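After 16 h at 37 C with test compounds, FXR-bla HEK 293T cells were given LiveBLAzer B/G substrate for 2 h at RT and then CellTiter-Glo; luminescence was taken after 30 min.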

For assay [15], the target named is Vitamin D3 receptor (Homo sapiens) (UniProt P11473). The experiment in a line: qHTS assay to identify small molecule agonists of the vitamin D receptor (VDR) signaling pathway (AID 743222; calls by dose curve). The method, boiled down:
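VDR-bla cells were seeded, left 4 h, treated with compounds in DMSO for 16 h, incubated 2 h at RT with B/G FRET substrate, and read for fluorescence.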

The nature of assay [16]: qHTS assay to identify small molecule that activate the aryl hydrocarbon receptor (AhR) signaling pathway - cell viability counter screen (AID 743086).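 Further: HepG2 liver cells carrying the AhR DRE luciferase reporter; series mostly up to about 70 µM; nearly all actives have a fitted effect of over 45% in size.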 The method, boiled down:
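HepG2-AhR-luc (HG2L7.5c1) cells, 4000/well, treated 24 h at 37 C with compound; viability measured as CellTiter-Fluor fluorescence after 30 min in the same wells as the luciferase read.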

The target in assay [17] is Bile acid receptor (Homo sapiens) (UniProt Q96RI1). The experiment in a line: qHTS assay to identify small molecule antagonists of the farnesoid-X-receptor (FXR) signaling pathway (AID 743217; active means well fitted inhibition curve with a large enough effect in the signal ratio in the repeat runs, not every such curve was filed as active; the % refers to the signal ratio). The method, boiled down: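 In this cell-based antagonist screen, inhibition of CDCA-driven (50 uM final) UAS-beta-lactamase expression in HEK 293T cells was measured by FRET fluorescence following 16 h compound exposure at 37 °C.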

For assay [18] the target is unchanged. The experiment in a line: qHTS assay to identify small molecule agonists of the farnesoid-X-receptor (FXR) signaling pathway (AID 743220; active means well fitted activation curve with a large enough effect in the signal ratio in the repeat runs, not every such curve was filed as active; the % refers to the signal ratio). The method, boiled down: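 Beta-lactamase reporter under UAS control in GeneBLAzer FXR HEK 293T cells (5000/well) measured with LiveBLAzer FRET substrate after 2 h at room temperature. Compound exposure lasted 16 h at 37C.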

Assay [19] has as its target Vitamin D3 receptor (Homo sapiens) (UniProt P11473). The experiment in a line: qHTS assay to identify small molecule antagonists of the vitamin D receptor (VDR) signaling pathway (AID 743223; active means well fitted inhibition curve with a large enough effect in the signal ratio in the repeat runs, not every such curve was filed as active; the % refers to the signal ratio). An outline of the steps:
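Inhibition of agonist-driven VDR signalling is scored in VDR-bla cells: 3 nM final 1alpha,25-dihydroxyvitamin D3 plus compound, 16 h at 37C, then beta-lactamase detection by FRET substrate fluorescence after 2 h.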

For assay [20], the target named is Peroxisome proliferator-activated receptor delta (Homo sapiens) (UniProt Q03181). The experiment in a line: qHTS assay to identify small molecule agonists of the peroxisome proliferator-activated receptor delta (PPARd) signaling pathway (AID 743212; calls by dose curve). The method, boiled down: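 Quantitative high-throughput agonist screen in a HEK293H beta-lactamase reporter line under UAS control. Compounds in DMSO, at 37 C. Fluorescence read after 2 h with FRET substrate at room temperature.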
Peroxisome proliferator-activated receptor delta (Homo sapiens), sequence (Q03181 whole entry, looked up): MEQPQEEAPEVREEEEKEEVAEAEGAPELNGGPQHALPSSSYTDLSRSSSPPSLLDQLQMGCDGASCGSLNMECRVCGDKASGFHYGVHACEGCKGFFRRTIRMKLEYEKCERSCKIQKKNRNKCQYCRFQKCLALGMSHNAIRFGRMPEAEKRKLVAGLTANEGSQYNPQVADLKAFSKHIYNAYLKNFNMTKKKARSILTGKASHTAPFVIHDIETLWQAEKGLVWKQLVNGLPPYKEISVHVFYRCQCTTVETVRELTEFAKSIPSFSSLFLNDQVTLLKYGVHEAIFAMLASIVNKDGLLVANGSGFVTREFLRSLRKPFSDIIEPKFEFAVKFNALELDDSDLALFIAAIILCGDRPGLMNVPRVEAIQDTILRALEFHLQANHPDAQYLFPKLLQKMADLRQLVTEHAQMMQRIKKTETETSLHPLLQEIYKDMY

Bile acid receptor (Homo sapiens), sequence (Q96RI1 whole entry, looked up): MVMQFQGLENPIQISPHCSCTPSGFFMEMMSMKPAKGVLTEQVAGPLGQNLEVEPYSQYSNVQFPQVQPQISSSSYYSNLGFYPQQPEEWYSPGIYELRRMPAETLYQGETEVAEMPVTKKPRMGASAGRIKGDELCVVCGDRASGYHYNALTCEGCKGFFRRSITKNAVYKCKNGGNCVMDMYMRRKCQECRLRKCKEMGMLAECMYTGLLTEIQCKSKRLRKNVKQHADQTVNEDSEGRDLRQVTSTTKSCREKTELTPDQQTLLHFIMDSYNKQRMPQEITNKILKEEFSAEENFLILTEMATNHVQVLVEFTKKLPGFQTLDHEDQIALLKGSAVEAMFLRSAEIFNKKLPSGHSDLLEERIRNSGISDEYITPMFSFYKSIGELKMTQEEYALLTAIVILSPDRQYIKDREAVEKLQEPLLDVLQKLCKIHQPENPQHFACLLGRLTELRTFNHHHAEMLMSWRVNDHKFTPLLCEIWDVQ
Peroxisome proliferator-activated receptor gamma (Homo sapiens), sequence (P37231 whole entry, looked up): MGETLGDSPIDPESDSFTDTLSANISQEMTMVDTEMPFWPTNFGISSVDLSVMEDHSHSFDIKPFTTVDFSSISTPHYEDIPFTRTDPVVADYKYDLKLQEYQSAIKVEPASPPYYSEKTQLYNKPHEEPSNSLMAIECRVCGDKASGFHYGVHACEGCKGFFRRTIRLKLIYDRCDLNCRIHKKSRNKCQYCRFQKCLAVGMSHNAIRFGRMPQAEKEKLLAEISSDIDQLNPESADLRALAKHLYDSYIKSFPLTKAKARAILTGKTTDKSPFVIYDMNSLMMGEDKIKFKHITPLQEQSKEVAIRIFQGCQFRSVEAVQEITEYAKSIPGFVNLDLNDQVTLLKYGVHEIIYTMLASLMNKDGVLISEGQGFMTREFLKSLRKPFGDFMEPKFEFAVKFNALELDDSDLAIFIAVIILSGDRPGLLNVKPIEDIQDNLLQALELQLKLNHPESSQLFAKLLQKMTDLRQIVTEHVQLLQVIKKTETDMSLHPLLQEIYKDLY
Vitamin D3 receptor (Homo sapiens), sequence (P11473 whole entry, looked up): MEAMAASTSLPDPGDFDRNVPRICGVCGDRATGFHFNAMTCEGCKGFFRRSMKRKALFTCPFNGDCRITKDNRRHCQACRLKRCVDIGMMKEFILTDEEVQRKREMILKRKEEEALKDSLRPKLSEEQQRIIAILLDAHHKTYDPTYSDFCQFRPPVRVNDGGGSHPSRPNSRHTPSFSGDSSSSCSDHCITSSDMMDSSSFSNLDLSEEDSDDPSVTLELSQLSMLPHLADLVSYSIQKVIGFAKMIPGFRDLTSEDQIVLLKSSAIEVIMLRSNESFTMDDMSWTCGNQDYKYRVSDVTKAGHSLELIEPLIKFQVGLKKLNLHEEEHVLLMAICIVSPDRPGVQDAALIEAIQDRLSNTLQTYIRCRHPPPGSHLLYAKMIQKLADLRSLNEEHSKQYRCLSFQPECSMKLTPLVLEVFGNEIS
Aryl hydrocarbon receptor (Homo sapiens), sequence (P35869 whole entry, looked up): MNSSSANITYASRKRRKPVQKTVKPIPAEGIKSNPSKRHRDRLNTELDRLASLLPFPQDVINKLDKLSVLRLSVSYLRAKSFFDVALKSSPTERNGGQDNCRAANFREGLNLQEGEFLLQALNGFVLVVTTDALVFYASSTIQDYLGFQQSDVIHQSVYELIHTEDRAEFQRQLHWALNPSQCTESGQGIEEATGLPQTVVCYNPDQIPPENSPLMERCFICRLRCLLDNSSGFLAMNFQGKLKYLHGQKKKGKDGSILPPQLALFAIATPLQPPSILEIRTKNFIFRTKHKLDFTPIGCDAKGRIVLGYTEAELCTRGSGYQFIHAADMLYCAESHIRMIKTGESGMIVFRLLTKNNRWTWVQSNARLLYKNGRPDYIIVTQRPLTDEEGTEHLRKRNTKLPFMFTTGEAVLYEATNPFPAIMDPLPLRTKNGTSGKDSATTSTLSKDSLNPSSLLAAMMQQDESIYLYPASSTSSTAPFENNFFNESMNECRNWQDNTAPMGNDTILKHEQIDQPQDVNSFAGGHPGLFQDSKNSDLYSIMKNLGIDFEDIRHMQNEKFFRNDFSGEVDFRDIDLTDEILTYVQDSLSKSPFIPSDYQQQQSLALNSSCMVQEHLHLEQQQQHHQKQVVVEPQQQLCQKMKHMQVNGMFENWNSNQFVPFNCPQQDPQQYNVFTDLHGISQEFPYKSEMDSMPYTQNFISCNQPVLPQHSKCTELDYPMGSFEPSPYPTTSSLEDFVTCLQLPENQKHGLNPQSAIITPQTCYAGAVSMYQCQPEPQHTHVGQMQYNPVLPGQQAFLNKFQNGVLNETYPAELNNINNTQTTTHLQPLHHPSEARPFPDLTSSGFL

On to `OCc1ccccn1`, for which the Potency result in assay [1], in assay [2], in assay [5], in assay [10], in assay [11] and in assay [13] was “inactive” each time. The compound was called inactive in assay [3], in assay [4], in assay [7], in [8], in assay [9] and in [12]. Further, in [6], the Potency was 11.9 µM (active).
Turning to `CCN(CC)C(=O)c1ccc(O)c(OC)c1`, the Potency result in assay [1], in [2], in [5], in assay [6], in [10] and in assay [11] was “inactive” throughout. Also, the Potency entry in [13] is “inactive”. For the same compound, the compound was called inactive in assay [3], in assay [4], in assay [7], in assay [8], in assay [9] and in [12]. In addition, the compound was called inactive in assay [14] and in [15].
Regarding `CCCCOCC(C)OCC(C)O` (stereo unspecified), the Potency result in assay [1], in assay [2], in assay [16], in assay [5], in assay [6] and in [10] was “inactive” throughout. For the same compound, the Potency result in assay [13] was “inactive”. Moreover, the call in [4], in assay [7], in assay [8], in assay [12], in assay [17] and in [14] was inactive. Moreover, the result in assay [18], in assay [15] and in assay [19] was inactive.
As for `OCCCCCCO`, the Potency entry in [1], in assay [2], in assay [5], in assay [6], in assay [10] and in [11] was “inactive” in each case. Further, the Potency result in assay [13] was “inactive”. In addition, the outcome in [3], in assay [4], in assay [7], in assay [8], in assay [9] and in assay [20] was inactive. For the same compound, the compound was called inactive in assay [12], in [17], in assay [14], in assay [18] and in assay [19].
As for `CCCC(C)CO` (stereo unspecified), the Potency result in assay [1], in assay [2], in assay [16], in assay [5], in assay [6] and in [10] was “inactive” in each case. Moreover, the Potency entry in [11] and in [13] was “inactive” throughout. For the same compound, the result in assay [7], in assay [9], in [20], in assay [12], in assay [14] and in assay [18] was inactive.
As to `O=[N+]([O-])c1ccc(CCO)cc1`, the Potency entry in [1], in assay [2], in assay [16], in assay [5], in assay [6] and in assay [10] was “inactive” in each case. Further, the Potency entry in assay [11] and in [13] was “inactive” throughout. For the same compound, the compound was classed as inactive in assay [7], in assay [8], in assay [20], in assay [12], in assay [17] and in [14]. The call in assay [15] was inactive.
Turning to `CCCc1ccc(N)cc1`, the Potency result in [1], in [2], in assay [16], in [5], in assay [6] and in assay [10] was “inactive” throughout. In addition, in [11], the Potency entry was “inactive”. Moreover, the compound was called inactive in assay [4], in assay [7], in [8], in assay [9], in assay [12] and in assay [14]. Moreover, the compound was called inactive in assay [15] and in [19].
With `O=C(O)c1ccccc1-c1ccc(C(F)(F)F)cc1`, the Potency result in assay [1], in [2], in assay [16], in assay [5], in assay [6] and in [10] was “inactive” throughout. Besides, the Potency entry in assay [11] was “inactive”. Further, the compound was classed as inactive in [7], in assay [8], in assay [9], in assay [20], in assay [12] and in assay [18]. Moreover, the compound was classed as inactive in [15].
Take `O=C(O)/C=C/c1ccc(Cn2ccnc2)cc1`: the Potency result in assay [1], in assay [2], in [16], in assay [6], in assay [10] and in [13] was “inactive” in each case. Moreover, the compound was called inactive in assay [7], in assay [8], in [12], in [15] and in assay [19].
